# Compound activity (PubChem BioAssay)
# ELG1 genotox: induces genotoxicity in HEK293T cells with luciferase-tagged ELG1. HEK293T ELG1-luciferase reporter, luminescence, 16 h. Potency, µM (titrated, usually from 46 µM), usual class: activators. hit rate 1.3% among 330,000; also: nearly all actives have a fitted effect of over 60% in size
#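 Genotoxic stress is detected as increased luminescence from luciferase-tagged ELG1 in HEK293T cells, measured with ONE-Glo after a 16 hr treatment at 37 °C.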
# FLuc modulator: counter-screen for miR-21 project: firefly luciferase inhibitors or activators; P08659; purified FLuc, Km substrates, luminescence inhibition; Potency, µM (highest dose often 57.5 µM), most hits filed as inhibitors; hit rate 6.9% among 360,000; also: nearly all actives have a fitted effect of over 55% in size
# Target sequence (P08659 whole entry, looked up): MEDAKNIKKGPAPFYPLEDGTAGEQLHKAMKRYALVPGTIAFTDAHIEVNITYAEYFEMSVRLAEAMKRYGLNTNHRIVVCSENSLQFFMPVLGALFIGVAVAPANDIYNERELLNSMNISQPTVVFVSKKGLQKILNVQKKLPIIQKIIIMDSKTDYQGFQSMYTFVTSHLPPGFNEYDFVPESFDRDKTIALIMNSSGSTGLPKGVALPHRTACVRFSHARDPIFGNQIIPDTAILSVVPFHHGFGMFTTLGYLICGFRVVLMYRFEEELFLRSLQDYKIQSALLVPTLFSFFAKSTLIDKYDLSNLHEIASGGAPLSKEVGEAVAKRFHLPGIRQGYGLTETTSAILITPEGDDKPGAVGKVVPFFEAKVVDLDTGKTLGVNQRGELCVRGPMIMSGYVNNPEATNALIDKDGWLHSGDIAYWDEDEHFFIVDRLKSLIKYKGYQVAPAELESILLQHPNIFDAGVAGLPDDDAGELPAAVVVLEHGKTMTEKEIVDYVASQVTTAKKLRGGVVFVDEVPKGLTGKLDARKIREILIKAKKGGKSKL
#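 Purified P. pyralis luciferase (10nM final) with 10uM D-luciferin and 10uM ATP (Km levels) in 50mM Tris acetate pH 7.5, 10mM Mg acetate, 0.01% Tween-20, 0.05% BSA; qHTS 6-point titration, ~60 µM downward; luminescence read.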
# NPC1 promoter act: NPC1 promoter activation; Huh7 NPC1 promoter luciferase reporter, 24 h; Potency, µM (top dose mostly 9.22 µM), most hits filed as activators; hit rate 2.4% among 320,000; AID 485313; also: nearly all actives have a fitted effect of over 60% in size
#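 Compounds in DMSO were transferred onto Huh7 NPC1-luciferase reporter cells pre-incubated 2 h; after 24 h at 37 °C, Amplite reagent was dispensed and luminescence recorded 10 min later.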
# SMN2 splice enh: increases expression of the SMN2 splice variant | HEK293 SMN2-luciferase splicing reporter, luminescence, 30-36 h | Potency, µM (series often up to 46.1 µM), actives largely listed as activators | hit rate 2.8% among 210,000; also: nearly all actives have a fitted effect of over 55% in size
#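 HEK293 cells carry an SMN2 […]–luciferase reporter in which exon 7 inclusion puts luciferase in frame. Cells were plated 10-12 h before compound addition, then incubated 30-36 h at 37C. ONE-Glo luminescence was read; sodium butyrate at 4.5 mM final served as control.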
# Rab9 prom act: Rab9 promoter activation. hit rate 2.8% among 320,000. AID 485297. Huh7 Rab9 promoter-luciferase reporter, luminescence, 24 h. Potency, µM (highest dose often 9.22 µM), usual class: activators; also: nearly all actives have a fitted effect of over 60% in size
#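 Cell-based reporter: Huh7 stable for Rab9 promoter-driven luciferase, plated in reduced-serum medium with 10% FBS at 1500 cells/well, compound-treated 24 h at 37 °C, luminescence read after 10 min reagent.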
# uPA generation: inhibitors of cell surface uPA generation; cell surface uPA generation assay, qHTS; Potency, µM (highest dose often 38.3 µM), most hits filed as inhibitors; hit rate 0.31% among 330,000; active = well fitted inhibition curve with a large enough effect; inconclusive = small, poorly fitted or top-dose-only effect; inactive = no such curve, though single readings can be large or run the other way; tested in mouse RAW 264.7 cells; also: nearly all actives have a fitted effect of over 55% in size
# Numbers stand for hits; – = inactive; ? = inconclusive; · = no result given; [ ] = remark or other dose. The list is not random: actives were taken first. Their share in the collection is about 7.3%. Unless noted, calls follow the shape of the dose curve; as a rule, active = well fitted curve in the direction sought with a large enough effect; inconclusive = small, poorly fitted or top-dose-only effect, or another doubt; inactive = no such curve, though single readings can be large; an effect the other way counts as inactive or inconclusive.
SMILES,ELG1 genotox,FLuc modulator,NPC1 promoter act,SMN2 splice enh,Rab9 prom act,uPA generation
CCc1ccc(-c2nc(CSCC(=O)NCc3ccccc3OC)c(C)o2)cc1,·,?,·,–,·,·
COc1cc2nc(Nc3ccc(C)c(C)c3)nc(N)c2cc1OC,–,?,–,–,–,–
CCC(c1nnc(SCc2nc3ccccc3s2)n1Cc1ccccc1)N(C)C (configuration not stated),?,17µM,–,–,–,–
Cc1nc2cnc(N3CCNCC3)nc2n(C2CC2)c1=O,·,·,·,–,·,·
CCOC(=O)Cn1c(=O)oc2cc(S(=O)(=O)N3CCN(c4ccc(Cl)cc4)CC3)ccc21,·,–,·,–,·,·
O=C(NCCS(=O)(=O)NCCc1ccccc1)c1ccc2c(c1)OCO2,2.1µM,12µM,4.5µM,·,3.2µM,–
COc1ccc(-c2cc3cc4c(cc3cn2)OCO4)cc1,0.73µM,·,·,·,·,?
O=C(NCCCN1CCN(c2ccc(F)cc2)CC1)c1ccc2nc(Cc3ccccc3)oc2c1,·,–,·,·,·,·
CC(C)(C)c1ccc(-c2nc(N)nc(N)n2)cc1,?,2.1µM,?,·,?,?
Cc1noc(-c2ccc(Cl)cc2)c1C(=O)O/N=C(\N)c1ccc(C(C)(C)C)cc1,–,–,–,·,–,–
O=C(O)c1ccc(N/N=C/c2ccc(-c3cccc(Cl)c3)o2)cc1,?,2.7µM,0.45µM,·,0.32µM,–
O=C1C2C3C=CC(C4CC34)C2C(=O)N1/N=C/c1ccc(-c2ccc(F)cc2[N+](=O)[O-])o1 (configuration not stated),–,13.5µM,–,–,–,–
COc1ccc(CNC(=O)Cn2c(=O)n3nc(-c4cccc(F)c4)nc3c3ccccc32)cc1OC,·,–,·,·,·,·
CNC(=S)N/N=C/c1ccc2c(c1)OCCO2,?,?,–,–,–,–
Cc1cc(=O)oc2c(C)c(OC(C)C(=O)Nc3ccc(N4CCC(C)CC4)cc3)ccc12 (configuration not stated),–,–,–,·,–,–
Cc1nc(N2CCCC2)c2c(C(=O)Nc3cccc(Cl)c3C)c(C)oc2n1,·,–,·,·,·,·
Cc1[nH]c2ccccc2c1/C=N/NC(=O)c1cc(-c2ccccc2)n[nH]1,–,24µM,–,·,–,–
C[N+]1(NCC[N@@+]2(C)CCc3ccccc3C2)CCCCC1,·,·,·,–[9.22 µM],·,·
CCn1c(SCc2nc3ccccc3s2)nnc1-c1ccccc1,13µM,15µM,–,–,–,–
COc1ccccc1NC(CC(=O)c1ccccc1)C(=O)OCC(=O)c1ccc(F)cc1 (configuration not stated),1.64µM,1.69µM,–,5.62µM,–,–
Cc1cccc(OCC(=O)Nc2ccc3nc(SCc4ccccc4)sc3c2)c1,·,–,·,·,·,·
CCCCC1CCC(C(=O)N2CC(=O)Nc3ccc(F)cc3C2c2ccc(F)cc2)CC1 (configuration not stated),·,–,·,–,·,·
CCCC(=O)N(CCN1CCOCC1)c1nc2cc(C)c(C)cc2s1,?,–,2.51µM,·,2.24µM,–
CC(C)(C)c1nc(SCC(=O)Nc2nc3c(s2)CCCC3)c2ccccc2n1,–,–,–,3.2µM,–,–
COc1ccc(/C=C2/CCOC2=O)cc1,–,–,–,–,–,–
SMILES,ELG1 genotox,FLuc modulator,NPC1 promoter act,SMN2 splice enh,Rab9 prom act,uPA generation
O=C(N/N=C/c1ccccc1OC(F)F)c1cc(-c2ccncc2)nc2ccccc12,–,?,–,–,–,–
Cc1nc2ccc(S(=O)(=O)NC(C(=O)N3CCN(c4cccc(Cl)c4)CC3)C(C)C)cc2s1 (configuration not stated),·,–,·,–,·,·
COc1ccccc1Nc1nc2ccc(C)cc2cc1C#N,–,12µM,–,–,–,–
Cc1ccc2nc(SCn3nnc4ccccc4c3=O)[nH]c2c1,?,4.8µM,2.5µM,2.8µM,1.8µM,–
CCC(CC)C(=O)N1CCc2cc(OC)c(OC)cc2C1COc1ccccc1OC (configuration not stated),·,–,·,·,·,·
CN(C)C(=O)[C@H]1C[C@H]1[C@@H](O)[C@H](CO)NC(=O)[C@H](COCc1ccccc1)NC(=O)OC(C)(C)C,–,–,–,·,3.16µM,–
c1ccn2c(SCc3cn4ccsc4n3)nnc2c1,?,17µM,?,14µM,2.5µM,–
O=C(CSc1nnc(-c2ccccn2)o1)Nc1cccc(Cl)c1,–,·,?,·,2.2µM,–
Fc1ccc(C2=Nc3cccc4cccc(c34)N2)cc1,–,15µM,–,–,?,–
Fc1ccc(OCc2nc3ccccc3s2)cc1,2.3µM,2.4µM,1.4µM,11µM,3.2µM,–
COc1ccc2cc(-c3ccsc3)ncc2c1,?,1.9µM,?,·,–,8.9µM
COc1ccc(-c2[nH]c(-c3ccc(O)cc3)nc2-c2ccccc2)cc1,·,?,·,–,·,·
